From PubChem BioAssay
Only some compounds are listed: those with a hit (about 6.1% of all), similar ones and a draw of the others.
Bst PK mod: alters activity of Bacillus stearothermophilus pyruvate kinase | Potency, µM | 51,000 tested, 1.2% active | purified pyruvate kinase, luminescence ATP production; ribose 5-phosphate activator present at AC10; in the data active means potency below about 11 µM; inconclusive means mostly about 12 µM to 25 µM;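 the screen sought inhibitors and activators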;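 further: scaled between full activation by ribose 5 phosphate and full inhibition by luteolin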
GBA activity: alters purified human glucocerebrosidase activity | P04062 | purified enzyme, resorufin glucoside fluorescence (screen aimed at inhibitors), 20 min | Potency, µM | 48,000 tested, 1.1% active | AID 360; in the data active means potency below about 15 µM; inconclusive means mostly about 16 µM to 33 µM;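 further: the screen sought inhibitors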
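Compounds titrated against 0.2 nM normal enzyme, 30 uM resorufin beta-D-glucopyranoside substrate, citrate/phosphate buffer with taurocholate and tween-20, pH 5.9. Reaction ran 20 min at room temperature; fluorescence (Ex 548/Em 600) gave AC50.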
HEK293 cAMP cs: parental HEK293 cAMP activation (counter-screen). parental HEK293 CNG cAMP sensor, membrane potential fluorescence. AID 938. 73,000 tested, 2.5% active. Potency, µM (titrated, usually from 57.1 µM), for inactives: at the top dose activation, usual class: activators; further: % of control where 0% means no effect; nearly all actives have a fitted effect of over 55% in size
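Counterscreen for endogenous-receptor signalling: CNG-channel HEK 293 cells report cAMP rise by membrane depolarization. After 60 min dye equilibration with 100 uM RO 20-1724, compounds incubated 30 min before bottom-read fluorescence at 590 nm.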
ERK AVP inh: inhibitors of vasopressin-stimulated ERK signaling pathway; HEK293-V1b, vasopressin-stimulated pERK AlphaScreen; Potency, µM (doses to about 57.5 µM), for the others: at the top dose activity, negative = inhibition, most hits filed as inhibitors; 72,000 tested, 0.99% active; AID 995; further: on the % scale 0 is the no-effect control and ±100 the full control effect; nearly all actives have a fitted effect of over 55% in size
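qHTS, compounds titrated on V1b-expressing HEK293 cells. Preincubation 30 min at 37C, vasopressin 25 nM for 5 min, lysis 10 min, bead incubation 5 hr at room temperature.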
FLuc inh: inhibitors of firefly luciferase; P08659; purified firefly luciferase, luminescence, 8 min; Potency, µM (highest dose often 57.1 µM), for inactives: at the top dose activity change, negative = inhibition, usual class: inhibitors; 72,000 tested, 2.2% active; further: on the % scale 0 is the no-effect control and ±100 the full control effect; nearly all actives have a fitted effect of over 40% in size
Target sequence (P08659 whole entry, looked up): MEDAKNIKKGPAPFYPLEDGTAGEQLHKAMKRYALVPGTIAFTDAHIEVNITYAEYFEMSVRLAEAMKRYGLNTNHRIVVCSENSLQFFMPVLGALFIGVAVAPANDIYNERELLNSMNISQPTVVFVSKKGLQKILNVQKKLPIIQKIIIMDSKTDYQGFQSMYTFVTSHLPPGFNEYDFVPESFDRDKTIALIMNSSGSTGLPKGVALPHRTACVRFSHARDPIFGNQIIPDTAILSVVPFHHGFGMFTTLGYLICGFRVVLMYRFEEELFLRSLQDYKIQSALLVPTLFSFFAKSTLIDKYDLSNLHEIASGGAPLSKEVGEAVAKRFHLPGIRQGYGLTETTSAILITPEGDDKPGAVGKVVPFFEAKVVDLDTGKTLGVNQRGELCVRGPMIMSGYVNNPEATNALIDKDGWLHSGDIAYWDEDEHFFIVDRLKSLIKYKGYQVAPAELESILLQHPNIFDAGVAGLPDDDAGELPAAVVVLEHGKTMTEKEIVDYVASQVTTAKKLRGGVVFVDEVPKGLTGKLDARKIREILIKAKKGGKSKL
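qHTS concentration-response profiling: light output of P. pyralis luciferase with luciferin and 10 uM ATP, imidazole buffer pH 7.2. Read by luminescence after 8-min room-temperature incubation.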
TSHR ag: agonists of human thyroid stimulating hormone receptor | P16473 | HEK293-CNG-TSHR cells (CNG channel as cAMP sensor), membrane potential dye, cAMP | Potency, µM (series often up to 57.1 µM), for the others: at the highest dose activation, actives largely listed as activators | 73,000 tested, 0.48% active | AID 926; active means well fitted activation curve with a large enough effect in the main read-out, with a control signal flat, not every such curve was filed as active; inconclusive means small, poorly fitted or top-dose-only effect, or a change in a side signal; inactive means no such curve, though single readings can be large or run the other way; % of control where 0% means no effect;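 further: the control signal comes from parental cells without the receptor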
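HEK 293 cells stably expressing TSHR and a cAMP-gated CNG channel; parental CNG-only cells as counterscreen. Cells preloaded 60 min with membrane potential dye plus 100 uM RO 20-1724, then compound 30 min; fluorescence read at 590 nm.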
* marks the source's active call; other numbers are inactive results; i = inactive; ? = inconclusive; nt = no result shown; [ ] = dose if it differs, or a comment. Unless noted, the call rests on the fitted dose curve; in most records, active means well fitted curve in the direction sought with a large enough effect; inconclusive means small, poorly fitted or top-dose-only effect, or another doubt; inactive means no such curve, though single readings can be large; an effect the other way counts as inactive or inconclusive. Potency means the concentration at half of the fitted maximal effect.

SMILES	Bst PK mod	GBA activity	HEK293 cAMP cs	ERK AVP inh	FLuc inh	TSHR ag
COc1ncc2nc(-c3ccc(F)cc3)c(=O)n(CCC#N)c2n1	nt	nt	16%	1%	0%[11.4 µM]	-9%
CCCCOc1ccc(-c2nnc(N)s2)cc1	i	nt	nt	nt	-15%[25.5 µM]	nt
N[C@@H](CC1=CS(=O)(=O)c2ccc(Cl)cc21)C(=O)O	nt	nt	-9%[11.4 µM]	-8%[11.5 µM]	3%[11.4 µM]	3%[11.4 µM]
Cc1cc(Cl)cc(Cl)c1OCC(=O)NCc1ccco1	nt	nt	-3%[11.4 µM]	4%	1%	nt
O=C(Nc1ncc2c(n1)CC(c1ccccc1)CC2=O)c1ccco1 (stereo not given)	>57	>77	6%	-12%	1%	3%
O=C1[C@H]2[C@H]3[C@H](O)[C@H](O)C/C(=N/OCc4ccccc4)[C@H]3CC[C@@H]2C(=O)N1c1cccc(Oc2ccccc2)c1	nt	nt	-6%[11.4 µM]	13%[11.5 µM]	2%[11.4 µM]	6%[11.4 µM]
CCCCNc1nc(C)nc2c1nc(-c1ccccc1)n2CCCN1CCCCC1C (stereo not given)	nt	nt	?	0%	nt	?
COc1ccc(S(=O)(=O)N2CCCC(C(=O)Nc3ccc(OC)c(OC)c3)C2)cc1 (stereo not given)	>57	>77	17%	3%	2%	2%
COC(=O)C/C=C\[C@@H](C)[C@@H](/C=N\OC[C@@H](C)[C@H](OCc1ccccc1)C(C)C)NS(=O)(=O)c1ccc(C)cc1	nt	nt	-3%[11.4 µM]	10%[11.5 µM]	0%[11.4 µM]	5%[11.4 µM]
O=C(O)[C@H]([C@H]1NCCS1)N1C(=O)c2ccccc2C1=O	nt	nt	-6%[11.4 µM]	-25%[11.5 µM]	0%[11.4 µM]	-3%[11.4 µM]
COc1ccc(N2CCN(S(=O)(=O)c3cccc(C(F)(F)F)c3)CC2)cc1	>57	>77	-7%	1%	0%	-21%
COc1ccc(NC(=O)c2cnc(C)cn2)cc1-n1cnnn1	>57	>77	-5%	40µM*	0%	9%
CCc1ccc(NC(=O)Nc2cccs2)cc1	4.8*	>77	-4%	4%	4µM*	-23%
CCOc1cc(/C=N/NC(=O)c2cc(-c3cccc(OC)c3)n[nH]2)ccc1O	nt	nt	-10%	nt	nt	-9%
CC(=NC1CCCC1)c1c(C)[nH]n(-c2nc3ccccc3s2)c1=O	i	nt	nt	nt	13µM*	nt
C(=N\n1cnnc1)/c1ccc2c(c1)OCO2	nt	nt	8%	-13%	2%	-4%
Cc1cc(C(=O)Nc2nc3c(s2)CCCC3)no1	i	>77	-2%	-2%	25µM*	-12%
O=C(NCc1ccco1)C(c1cccs1)N(C(=O)Cc1cccs1)c1ccccc1 (stereo not given)	>57	>77	13µM*	5%	2%	?
CCOc1ccc(-c2n[nH]c(C)c2Oc2ccc(OC)cc2)c(O)c1	>57	>77	-1%	40µM*	1%	4%
OC(CCN1CCCCC1)(c1ccccc1)C1CCCCC1 (stereo not given)	>26	nt	nt	4%	-1%[25.5 µM]	nt
O=C1c2ccccc2-c2ccc(NC(=O)[C@H]3CCCC[C@@H]3C(=O)O)cc21	nt	nt	2%[11.4 µM]	-10%[11.5 µM]	0%[11.4 µM]	-6%[11.4 µM]
N#C/C(=C\c1ccc(O)c(O)c1)C(=O)NCCCCc1ccccc1	nt	nt	8%	40µM*	-24%	-5%
CO[C@H]1COC(=O)[C@@H](CCSC)NC(=O)C/C=C\[C@@H](C)COC(=O)[C@@H](OCc2ccccc2)/C=C\[C@@H]1C	nt	nt	6%[11.4 µM]	16%[11.5 µM]	1%[11.4 µM]	-1%[11.4 µM]
O=c1c(O)c(-c2ccc(O)c(O)c2)oc2c(OC3OC(CO)C(O)C(O)C3O)c(O)cc(O)c12 (stereo not given)	nt	nt	nt	-15%	nt	nt
COc1cccc(-c2nc(N3CCNCC3)c3ccccc3n2)c1	nt	nt	?	4%	1%[2.29 µM]	?
O=C(NCCc1c[nH]c2ccccc12)C(F)(F)C(F)F	>57	>77	-4%	53%	-1%	0%
O=C(CCCOc1ccccc1)N1CCN(c2ccccn2)CC1	nt	>77	?	25µM*	?	?
COc1cccc(-c2cn3nc(C)c(C)nc3n2)c1	i	i	-5%	-24%	13µM*	-14%
CCOC(=O)c1cccc(NC(=O)CSc2nnc(COc3ccccc3)n2CC)c1	>57	>77	24%	?	1%	11%
Cc1onc(-c2c(F)cccc2Cl)c1C(=O)Nc1nc2c(s1)CCCC2	>57	?	-2%	?	0%	-2%
